# Measured values as given in article PMC7862700, “An all-to-all approach to the identification of sequence-specific readers for epigenetic DNA modifications on cytosine”.
# How the values were obtained:
# Experiment in all cases: DAPPL (digital affinity profiling via proximity ligation, sequencing); 10 mM Tris-HCl pH 7.5, 50 mM NaCl, 1 mM DTT, 4% glycerol, room temperature, 30 min; GST-TFs on glutathione beads, 16-mer random dsDNA library, 0.1% formaldehyde crosslink after washing; high values mean tight binding
# [1] = biological target: T1, FLI1 (Homo sapiens, UniProt Q01543 1-452); conditions: protein: recombinant; tags: N-terminal GST; dsDNA, one strand shown
# T1 sequence: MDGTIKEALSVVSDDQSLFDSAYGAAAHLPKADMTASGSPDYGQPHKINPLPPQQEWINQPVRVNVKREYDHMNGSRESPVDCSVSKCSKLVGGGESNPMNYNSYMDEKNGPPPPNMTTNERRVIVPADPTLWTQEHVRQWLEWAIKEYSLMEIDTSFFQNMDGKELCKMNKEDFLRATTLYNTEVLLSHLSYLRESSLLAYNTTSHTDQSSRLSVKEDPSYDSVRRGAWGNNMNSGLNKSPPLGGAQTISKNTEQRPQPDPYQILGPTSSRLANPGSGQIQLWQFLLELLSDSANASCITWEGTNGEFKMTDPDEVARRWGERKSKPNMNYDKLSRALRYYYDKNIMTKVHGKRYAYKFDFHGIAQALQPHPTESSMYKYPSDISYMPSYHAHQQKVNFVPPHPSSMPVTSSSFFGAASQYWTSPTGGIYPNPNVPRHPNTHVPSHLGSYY
# How it was run: (§1)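 A tag-only sample was pooled with DNA-barcoded human transcription factors that had been expressed in yeast as GST fusions and captured on glutathione beads. The pools were incubated for 30 min at room temperature with 200 nmole of a random double-stranded 16-mer DNA library in Tris/NaCl/DTT/glycerol buffer, then washed, crosslinked with 0.1% formaldehyde, proximity-ligated (BsaI/T4 ligase, 1 h, 37 °C), PCR-amplified and sequenced on an Illumina NextSeq500. Binding signal is each hexamer's read frequency for a factor divided by its frequency for the tag-only sample.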
# [2] = biological target: T2, ELK1 (Homo sapiens, UniProt P19419 1-428); conditions: protein: recombinant; tags: N-terminal GST; dsDNA, one strand shown
# T2 sequence: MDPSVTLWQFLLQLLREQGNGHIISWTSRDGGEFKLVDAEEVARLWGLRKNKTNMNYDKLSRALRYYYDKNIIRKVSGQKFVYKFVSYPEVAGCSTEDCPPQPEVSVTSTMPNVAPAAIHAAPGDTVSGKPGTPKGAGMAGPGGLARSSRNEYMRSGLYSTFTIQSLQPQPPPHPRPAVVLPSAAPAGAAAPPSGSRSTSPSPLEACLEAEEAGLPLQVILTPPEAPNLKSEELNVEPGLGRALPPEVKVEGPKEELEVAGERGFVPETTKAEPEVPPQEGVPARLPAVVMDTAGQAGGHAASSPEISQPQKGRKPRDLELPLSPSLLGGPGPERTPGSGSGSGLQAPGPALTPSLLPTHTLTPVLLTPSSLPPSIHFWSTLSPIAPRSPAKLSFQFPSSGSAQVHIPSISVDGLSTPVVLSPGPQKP
# How it was run: as §1
# [3] = biological target: T3, GABPA (Homo sapiens, UniProt Q06546 1-454); conditions: protein: recombinant; tags: N-terminal GST; dsDNA, one strand shown
# T3 sequence: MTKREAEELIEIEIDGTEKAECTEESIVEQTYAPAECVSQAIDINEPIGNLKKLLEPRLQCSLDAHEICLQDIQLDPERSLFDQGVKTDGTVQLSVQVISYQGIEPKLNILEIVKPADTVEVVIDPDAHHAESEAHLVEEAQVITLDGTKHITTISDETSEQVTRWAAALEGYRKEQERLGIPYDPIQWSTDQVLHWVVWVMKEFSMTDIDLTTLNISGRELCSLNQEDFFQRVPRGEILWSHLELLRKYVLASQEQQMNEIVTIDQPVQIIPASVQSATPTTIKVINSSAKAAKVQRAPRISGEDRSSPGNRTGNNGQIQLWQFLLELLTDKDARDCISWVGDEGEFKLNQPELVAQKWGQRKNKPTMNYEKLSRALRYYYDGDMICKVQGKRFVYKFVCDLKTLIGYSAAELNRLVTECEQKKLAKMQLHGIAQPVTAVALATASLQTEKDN
# How it was run: as §1
# [4] = biological target: T4, ERG (Homo sapiens, UniProt P11308 1-479); conditions: protein: recombinant; tags: N-terminal GST; dsDNA, one strand shown
# T4 sequence: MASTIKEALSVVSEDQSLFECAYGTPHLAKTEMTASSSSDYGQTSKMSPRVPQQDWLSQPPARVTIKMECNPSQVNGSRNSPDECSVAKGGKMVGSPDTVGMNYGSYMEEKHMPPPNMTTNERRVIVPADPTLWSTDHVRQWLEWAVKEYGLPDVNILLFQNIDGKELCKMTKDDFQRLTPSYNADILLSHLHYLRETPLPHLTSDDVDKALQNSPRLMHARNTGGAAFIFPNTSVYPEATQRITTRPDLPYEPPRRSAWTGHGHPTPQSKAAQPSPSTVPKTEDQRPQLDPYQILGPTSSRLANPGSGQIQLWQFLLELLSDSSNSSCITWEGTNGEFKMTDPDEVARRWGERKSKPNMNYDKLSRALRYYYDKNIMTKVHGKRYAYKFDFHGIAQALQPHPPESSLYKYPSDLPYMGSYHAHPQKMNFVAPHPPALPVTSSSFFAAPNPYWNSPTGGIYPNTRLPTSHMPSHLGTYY
# How it was run: as §1
# [5] = biological target: ELF1 (Homo sapiens, UniProt P32519 1-619); conditions: protein: recombinant; tags: N-terminal GST; dsDNA, one strand shown
# ELF1, sequence (P32519 whole entry): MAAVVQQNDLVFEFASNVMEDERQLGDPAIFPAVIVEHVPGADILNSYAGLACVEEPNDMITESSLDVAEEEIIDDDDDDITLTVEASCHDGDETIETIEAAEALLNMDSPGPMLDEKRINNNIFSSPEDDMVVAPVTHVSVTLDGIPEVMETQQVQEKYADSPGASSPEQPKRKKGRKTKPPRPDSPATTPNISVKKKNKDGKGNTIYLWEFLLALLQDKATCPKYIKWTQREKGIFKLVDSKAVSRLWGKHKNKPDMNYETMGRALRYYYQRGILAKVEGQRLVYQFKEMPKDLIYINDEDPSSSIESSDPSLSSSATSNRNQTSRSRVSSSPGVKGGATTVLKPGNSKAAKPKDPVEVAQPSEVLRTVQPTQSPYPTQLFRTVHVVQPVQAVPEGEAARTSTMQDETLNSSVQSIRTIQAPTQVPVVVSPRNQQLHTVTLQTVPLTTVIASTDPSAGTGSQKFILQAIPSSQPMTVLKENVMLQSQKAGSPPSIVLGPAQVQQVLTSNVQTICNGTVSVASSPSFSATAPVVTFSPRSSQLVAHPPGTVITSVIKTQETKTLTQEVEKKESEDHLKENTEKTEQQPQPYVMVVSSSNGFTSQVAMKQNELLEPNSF
# How it was run: as §1
# [6] = biological target: T5, EHF (Homo sapiens, UniProt Q9NZC4 1-300); conditions: protein: recombinant; tags: N-terminal GST; dsDNA, one strand shown
# T5 sequence: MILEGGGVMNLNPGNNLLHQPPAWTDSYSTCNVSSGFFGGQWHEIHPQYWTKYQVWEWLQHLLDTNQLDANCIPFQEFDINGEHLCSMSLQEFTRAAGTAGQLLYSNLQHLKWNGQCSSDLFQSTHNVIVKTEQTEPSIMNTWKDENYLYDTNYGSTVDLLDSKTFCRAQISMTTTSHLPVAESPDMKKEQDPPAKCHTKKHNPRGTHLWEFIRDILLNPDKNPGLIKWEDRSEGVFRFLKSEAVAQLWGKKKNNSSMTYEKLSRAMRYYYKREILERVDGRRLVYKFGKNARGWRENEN
# How it was run: as §1
# [7] = biological target: SPI1 (Homo sapiens, UniProt P17947 1-270); conditions: protein: recombinant; tags: N-terminal GST; dsDNA, one strand shown
# How it was run: as §1
# [8] = biological target: SPIB (Homo sapiens, UniProt Q01892 1-262); conditions: protein: recombinant; tags: N-terminal GST; dsDNA, one strand shown
# SPIB, sequence (Q01892 whole entry): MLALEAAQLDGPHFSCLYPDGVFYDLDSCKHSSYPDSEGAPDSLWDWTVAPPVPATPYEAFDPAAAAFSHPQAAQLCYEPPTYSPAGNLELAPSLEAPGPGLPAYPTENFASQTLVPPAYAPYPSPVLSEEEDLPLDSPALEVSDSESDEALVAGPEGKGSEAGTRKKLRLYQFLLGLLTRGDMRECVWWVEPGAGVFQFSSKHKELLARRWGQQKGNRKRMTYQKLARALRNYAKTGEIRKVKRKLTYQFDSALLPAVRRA
# How it was run: as §1
# [9] = biological target: T6, ELK3 (Homo sapiens, UniProt P41970 1-407); conditions: protein: recombinant; tags: N-terminal GST; dsDNA, one strand shown
# T6 sequence: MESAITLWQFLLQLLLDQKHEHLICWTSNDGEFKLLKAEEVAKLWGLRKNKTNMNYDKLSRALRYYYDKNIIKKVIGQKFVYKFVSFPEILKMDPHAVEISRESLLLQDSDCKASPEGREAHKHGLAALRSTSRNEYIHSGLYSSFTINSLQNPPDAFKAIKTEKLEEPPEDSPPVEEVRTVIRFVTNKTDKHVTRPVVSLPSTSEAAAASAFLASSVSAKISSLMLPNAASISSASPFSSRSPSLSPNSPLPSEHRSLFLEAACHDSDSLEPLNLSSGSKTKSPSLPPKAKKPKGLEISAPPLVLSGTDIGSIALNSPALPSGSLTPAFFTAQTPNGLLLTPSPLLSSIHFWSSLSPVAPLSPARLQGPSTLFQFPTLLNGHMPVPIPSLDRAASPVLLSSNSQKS
# How it was run: as §1
# [10] = biological target: T7, FEV (Homo sapiens, UniProt Q99581 1-238); conditions: protein: recombinant; tags: N-terminal GST; dsDNA, one strand shown
# T7 sequence: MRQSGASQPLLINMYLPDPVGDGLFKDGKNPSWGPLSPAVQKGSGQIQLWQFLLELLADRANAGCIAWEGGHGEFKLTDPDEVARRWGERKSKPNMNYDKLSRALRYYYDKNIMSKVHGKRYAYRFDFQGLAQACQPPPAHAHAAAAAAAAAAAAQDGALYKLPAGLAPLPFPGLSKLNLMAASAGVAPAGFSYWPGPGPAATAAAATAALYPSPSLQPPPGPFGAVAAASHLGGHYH
# How it was run: as §1
# [11] = biological target: ETV5 (Homo sapiens, UniProt P41161 1-510); conditions: protein: recombinant; tags: N-terminal GST; dsDNA, one strand shown
# ETV5, sequence (P41161 whole entry): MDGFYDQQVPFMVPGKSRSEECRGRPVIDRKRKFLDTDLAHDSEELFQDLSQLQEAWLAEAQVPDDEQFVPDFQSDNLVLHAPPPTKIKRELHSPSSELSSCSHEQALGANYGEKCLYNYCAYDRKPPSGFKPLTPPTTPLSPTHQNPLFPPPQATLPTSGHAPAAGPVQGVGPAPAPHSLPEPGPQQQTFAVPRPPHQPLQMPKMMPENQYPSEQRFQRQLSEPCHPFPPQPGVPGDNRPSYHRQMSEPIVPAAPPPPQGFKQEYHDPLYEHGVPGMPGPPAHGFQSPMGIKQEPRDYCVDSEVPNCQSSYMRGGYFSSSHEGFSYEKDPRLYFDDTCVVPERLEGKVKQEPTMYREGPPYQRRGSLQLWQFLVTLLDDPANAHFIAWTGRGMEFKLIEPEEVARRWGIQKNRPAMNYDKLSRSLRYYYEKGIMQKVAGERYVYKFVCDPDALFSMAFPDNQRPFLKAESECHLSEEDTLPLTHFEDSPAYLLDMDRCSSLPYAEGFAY
# How it was run: as §1
# [12] = biological target: HSF1 (Homo sapiens, UniProt Q00613 1-529); conditions: protein: recombinant; tags: N-terminal GST; chain copies: 3; dsDNA, one strand shown
# HSF1, sequence (Q00613 whole entry): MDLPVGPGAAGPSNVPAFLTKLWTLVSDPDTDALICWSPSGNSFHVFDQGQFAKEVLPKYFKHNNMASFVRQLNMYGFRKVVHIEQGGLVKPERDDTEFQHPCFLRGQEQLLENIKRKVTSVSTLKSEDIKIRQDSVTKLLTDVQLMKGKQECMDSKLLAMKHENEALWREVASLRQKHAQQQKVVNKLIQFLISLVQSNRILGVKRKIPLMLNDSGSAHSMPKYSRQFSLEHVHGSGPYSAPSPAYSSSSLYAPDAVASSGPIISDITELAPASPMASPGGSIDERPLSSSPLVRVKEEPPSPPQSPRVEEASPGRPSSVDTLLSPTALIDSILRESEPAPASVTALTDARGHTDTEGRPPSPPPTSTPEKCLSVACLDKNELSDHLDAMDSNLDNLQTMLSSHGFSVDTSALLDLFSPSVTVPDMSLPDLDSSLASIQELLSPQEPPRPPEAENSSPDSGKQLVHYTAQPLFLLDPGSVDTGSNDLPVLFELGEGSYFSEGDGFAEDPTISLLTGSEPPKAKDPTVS
# How it was run: as §1
# [13] = biological target: T8, SPIC (Homo sapiens, UniProt Q8N5J4 1-248); conditions: protein: recombinant; tags: N-terminal GST; dsDNA, one strand shown
# T8 sequence: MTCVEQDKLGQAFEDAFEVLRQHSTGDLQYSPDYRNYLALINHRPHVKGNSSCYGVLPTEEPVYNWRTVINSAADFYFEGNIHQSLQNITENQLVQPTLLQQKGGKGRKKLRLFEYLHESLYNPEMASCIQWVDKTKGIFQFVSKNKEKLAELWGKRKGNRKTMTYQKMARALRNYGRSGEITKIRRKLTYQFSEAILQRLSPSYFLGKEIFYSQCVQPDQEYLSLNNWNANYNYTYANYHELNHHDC
# How it was run: as §1
# [14] = biological target: ELF4 (Homo sapiens, UniProt Q99607 1-663); conditions: protein: recombinant; tags: N-terminal GST; dsDNA, one strand shown
# ELF4, sequence (Q99607 whole entry): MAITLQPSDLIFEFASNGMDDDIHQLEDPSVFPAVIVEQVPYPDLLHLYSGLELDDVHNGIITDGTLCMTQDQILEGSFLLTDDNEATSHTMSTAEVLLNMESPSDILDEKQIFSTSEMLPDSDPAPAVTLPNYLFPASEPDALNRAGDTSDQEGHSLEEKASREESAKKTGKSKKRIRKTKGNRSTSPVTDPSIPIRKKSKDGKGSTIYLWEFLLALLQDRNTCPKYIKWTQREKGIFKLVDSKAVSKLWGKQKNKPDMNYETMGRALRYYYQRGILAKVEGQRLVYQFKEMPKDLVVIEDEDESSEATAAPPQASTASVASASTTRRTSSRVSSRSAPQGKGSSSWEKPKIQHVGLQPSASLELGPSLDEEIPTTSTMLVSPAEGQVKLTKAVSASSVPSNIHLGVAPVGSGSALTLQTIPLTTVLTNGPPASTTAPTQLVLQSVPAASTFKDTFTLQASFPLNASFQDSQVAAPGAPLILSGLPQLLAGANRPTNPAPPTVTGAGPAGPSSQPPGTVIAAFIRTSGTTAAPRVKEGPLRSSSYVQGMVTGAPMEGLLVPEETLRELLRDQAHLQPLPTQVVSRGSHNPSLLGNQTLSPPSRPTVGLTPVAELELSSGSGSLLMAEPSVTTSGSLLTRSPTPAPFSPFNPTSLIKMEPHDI
# How it was run: as §1
# [15] = biological target: T9, ELK4 (Homo sapiens, UniProt P28324-2 1-405); conditions: protein: recombinant; tags: N-terminal GST; dsDNA, one strand shown
# T9 sequence: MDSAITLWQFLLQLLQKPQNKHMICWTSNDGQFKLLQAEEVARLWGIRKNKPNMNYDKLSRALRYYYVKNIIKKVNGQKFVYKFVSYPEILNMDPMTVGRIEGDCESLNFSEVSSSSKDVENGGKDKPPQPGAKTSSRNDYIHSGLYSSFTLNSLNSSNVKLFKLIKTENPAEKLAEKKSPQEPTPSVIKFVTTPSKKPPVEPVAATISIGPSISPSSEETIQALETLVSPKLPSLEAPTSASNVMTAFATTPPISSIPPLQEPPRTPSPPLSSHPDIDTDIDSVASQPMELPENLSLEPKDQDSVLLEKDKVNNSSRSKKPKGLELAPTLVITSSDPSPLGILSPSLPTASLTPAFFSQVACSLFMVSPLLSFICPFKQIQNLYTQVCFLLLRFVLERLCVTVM
# How it was run: as §1
# [16] = biological target: T10, ETV2 (Homo sapiens, UniProt O00321 1-342); conditions: protein: recombinant; tags: N-terminal GST; dsDNA, one strand shown
# T10 sequence: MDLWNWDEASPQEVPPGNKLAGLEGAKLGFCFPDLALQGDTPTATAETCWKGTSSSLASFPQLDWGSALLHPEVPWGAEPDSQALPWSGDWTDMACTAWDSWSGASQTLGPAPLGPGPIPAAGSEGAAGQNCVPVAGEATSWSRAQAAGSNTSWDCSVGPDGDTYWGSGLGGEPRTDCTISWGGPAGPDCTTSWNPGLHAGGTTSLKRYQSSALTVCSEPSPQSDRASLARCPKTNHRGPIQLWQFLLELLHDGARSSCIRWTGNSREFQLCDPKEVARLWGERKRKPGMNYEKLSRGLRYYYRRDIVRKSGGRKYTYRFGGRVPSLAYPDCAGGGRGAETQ
# How it was run: as §1
# [17] = biological target: T11, ELF3 (Homo sapiens, UniProt P78545 1-371); conditions: protein: recombinant; tags: N-terminal GST; dsDNA, one strand shown
# T11 sequence: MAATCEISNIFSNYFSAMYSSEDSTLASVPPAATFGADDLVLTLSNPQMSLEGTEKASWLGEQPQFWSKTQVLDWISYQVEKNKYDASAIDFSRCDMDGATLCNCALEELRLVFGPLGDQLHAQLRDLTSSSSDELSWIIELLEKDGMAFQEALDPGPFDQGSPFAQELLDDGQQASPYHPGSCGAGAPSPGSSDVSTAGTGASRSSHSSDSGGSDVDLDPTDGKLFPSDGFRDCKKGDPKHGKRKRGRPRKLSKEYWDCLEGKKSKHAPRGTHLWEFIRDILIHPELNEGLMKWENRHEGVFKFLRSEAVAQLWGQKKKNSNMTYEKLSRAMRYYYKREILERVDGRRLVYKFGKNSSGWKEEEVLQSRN
# How it was run: as §1
# [18] = biological target: CRX (Homo sapiens, UniProt O43186 1-299); conditions: protein: recombinant; tags: N-terminal GST; dsDNA, one strand shown
# CRX, sequence (O43186 whole entry): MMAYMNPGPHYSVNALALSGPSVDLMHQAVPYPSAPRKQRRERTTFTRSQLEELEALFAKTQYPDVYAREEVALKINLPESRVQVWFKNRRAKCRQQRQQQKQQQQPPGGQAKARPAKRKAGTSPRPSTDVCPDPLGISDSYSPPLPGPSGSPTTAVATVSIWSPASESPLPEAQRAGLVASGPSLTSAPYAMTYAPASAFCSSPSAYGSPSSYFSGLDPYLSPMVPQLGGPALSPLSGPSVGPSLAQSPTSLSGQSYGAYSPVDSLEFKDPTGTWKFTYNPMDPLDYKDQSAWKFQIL
# How it was run: as §1
# [19] = biological target: ETV1 (Homo sapiens, UniProt P50549 1-477); conditions: protein: recombinant; tags: N-terminal GST; dsDNA, one strand shown
# ETV1, sequence (P50549 whole entry): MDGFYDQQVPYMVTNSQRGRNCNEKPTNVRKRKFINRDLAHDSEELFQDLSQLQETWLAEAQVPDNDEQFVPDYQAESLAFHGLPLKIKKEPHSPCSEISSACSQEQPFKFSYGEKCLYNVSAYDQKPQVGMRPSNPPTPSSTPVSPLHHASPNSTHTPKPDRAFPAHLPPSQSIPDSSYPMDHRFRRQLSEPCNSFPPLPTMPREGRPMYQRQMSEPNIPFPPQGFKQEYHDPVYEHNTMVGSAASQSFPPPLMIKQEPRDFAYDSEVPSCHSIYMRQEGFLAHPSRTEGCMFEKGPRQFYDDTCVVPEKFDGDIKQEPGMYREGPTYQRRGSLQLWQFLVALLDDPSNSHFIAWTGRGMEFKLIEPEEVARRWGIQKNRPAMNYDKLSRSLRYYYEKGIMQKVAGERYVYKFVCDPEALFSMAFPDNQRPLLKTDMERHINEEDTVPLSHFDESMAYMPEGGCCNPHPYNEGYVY
# How it was run: as §1
sequence,measurement,setting,value
ATGACG,binding signal,[1],"1.28 fold enrichment (6-mer frequency, TF over GST control)"
same,binding signal,[2],"1.44 fold enrichment (6-mer frequency, TF over GST control)"
same,binding signal,[3],"1.37 fold enrichment (6-mer frequency, TF over GST control)"
same,binding signal,[4],"1.29 fold enrichment (6-mer frequency, TF over GST control)"
same,binding signal,[5],"1.34 fold enrichment (6-mer frequency, TF over GST control)"
same,binding signal,[6],"1.21 fold enrichment (6-mer frequency, TF over GST control)"
same,binding signal,[7],"1.32 fold enrichment (6-mer frequency, TF over GST control)"
same,binding signal,[8],"1.43 fold enrichment (6-mer frequency, TF over GST control)"
same,binding signal,[9],"1.39 fold enrichment (6-mer frequency, TF over GST control)"
same,binding signal,[10],"1.32 fold enrichment (6-mer frequency, TF over GST control)"
same,binding signal,[11],"1.4 fold enrichment (6-mer frequency, TF over GST control)"
same,binding signal,[12],"1.13 fold enrichment (6-mer frequency, TF over GST control)"
same,binding signal,[13],"1.18 fold enrichment (6-mer frequency, TF over GST control)"
same,binding signal,[14],"1.39 fold enrichment (6-mer frequency, TF over GST control)"
same,binding signal,[15],"1.47 fold enrichment (6-mer frequency, TF over GST control)"
same,binding signal,[16],"1.25 fold enrichment (6-mer frequency, TF over GST control)"
same,binding signal,[17],"1.3 fold enrichment (6-mer frequency, TF over GST control)"
same,binding signal,[18],"1.11 fold enrichment (6-mer frequency, TF over GST control)"
same,binding signal,[19],"1.3 fold enrichment (6-mer frequency, TF over GST control)"
